Source: PubChem BioAssay AID1159580 (chemical genetic matrix, 2015)
About 2,000 (36%) of roughly 5,500 compounds were called active. Roughly 18% stayed inconclusive and do not appear here. Cut-off read from the data, not from the text of the source: active = normalized growth mostly below about 0.91 (no sharp cut-off); inconclusive = no clear call, values can overlap the other calls; inactive = mostly above about 0.92. Some of the results follow.

Test: chemical genetic growth profiling, strain panel (AID 1159580);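 note: tested at 20 µM; growth read once vehicle control cultures reached saturation at 30 °C; 1 = growth at the plate median or of vehicle wells; lower values mean less growth of the strain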
Details: S. cerevisiae deletion strains, growth OD

Measured: normalized growth

C[C@@]1(C2CCCC2)Cc2cc(OCC(=O)O)c(Cl)c(Cl)c2C1=O
inactive: locus YAL040C, strain CLN3, stronger effect = lower value 1 | locus YCL061C, strain MRC1 (second series), stronger effect = lower value 1.01 | locus YDR363W, strain ESC2, stronger effect = lower value 1.01 | locus YER002W, strain NOP16, stronger effect = lower value 1 | locus YMR307W, strain GAS1, stronger effect = lower value 1.01 | locus YNL128W, strain TEP1, stronger effect = lower value 1 | locus YNL175C, strain NOP13, stronger effect = lower value 1 | locus YNL197C, strain WHI3, stronger effect = lower value 1 | locus YNL224C, strain SQS1, stronger effect = lower value 1 | locus YNL322C, strain KRE1, stronger effect = lower value 1 | locus YOR083W, strain WHI5 (second series), stronger effect = lower value 1.01 | locus YPL055C, strain LGE1, stronger effect = lower value 1.01 | locus YPL241C, strain CIN2, stronger effect = lower value 1.01
